# From PubChem BioAssay
# DRD3 antagonist: blocks the human D3 dopamine receptor. P35462. D3R cells, DiscoveRx beta-arrestin luminescence, antagonist mode; stronger effect = lower value. max response, negative = inhibition, %. 360,000 tested, 2.5% active; in the data active means max response below about -50%; inconclusive means no clear call, values can overlap the other calls; further: on the % scale 0 is the no-effect control and ±100 the full control effect
#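 Cells expressing the human receptor were seeded at 1500 cells/well, incubated overnight at 37 degrees C in 5% CO2, then exposed to library compounds with dopamine controls for 90 minutes at 37 degrees C before luminescent detection.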
# D3 ag: activates the human D3 dopamine receptor; D3R DiscoveRx beta-arrestin cells, luminescence, 90 min; max activation, %; 410,000 tested, 0.58% active; in the data active means max activation above about 30%; further: 0% is about no effect
#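 Agonist-mode cell screen: cells plated at 1500/well and incubated overnight at 37 °C, then exposed to library compounds for 90 min at 37 °C. Detection reagent was added for 30–60 min at room temperature, and luminescence was read.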
# DT40 TDP1 CPT: DT40-hTDP1 cell growth loss with CPT; chicken DT40 Tdp1-/-;hTDP1 cells + 20 nM CPT, ATP luminescence, 48 h; Potency, µM (top dose mostly 46.2 µM), for inactives: top-dose activity change, negative = growth inhibition, usual class: inhibitors; 420,000 tested, 12% active; AID 686979; further: potency means the concentration at half of the fitted maximal effect; on the % scale 0 is the no-effect control and ±100 the full control effect; nearly all actives have a fitted effect of over 55% in size
#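 Chicken DT40 Tdp1-/- cells stably complemented with human TDP1 were seeded at 400 cells/well in medium containing 20 nM camptothecin, exposed to pin-transferred compounds, and grown at 37 °C for at least 48 hr. Viability was read as ATP luminescence.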
# TDP1 cell noCPT: qHTS for Inhibitors of human tyrosyl-DNA phosphodiesterase 1 (TDP1): qHTS in cells in absence of CPT. DT40 Tdp1-/- hTDP1 cells, no CPT, ATP luminescence, 48 h. Potency, µM (top dose mostly 46.2 µM), inactives show at the highest dose activity change, negative = growth inhibition, usual class: inhibitors. 420,000 tested, 15% active. AID 686978, 2013; further: potency means the concentration at half of the fitted maximal effect; on the % scale 0 is the no-effect control and ±100 the full control effect; nearly all actives have a fitted effect of over 55% in size
#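 Stably hTDP1-transfected Tdp1-null chicken DT40 cells were treated with library compounds minus camptothecin and grown for at least 48 hr at 37 °C, after which cellular ATP was quantified by luminescence.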
# ClpP mod: qHTS Assay for Activators of ClpP; ATP-dependent Clp protease proteolytic subunit (Bacillus subtilis (strain 168)), P80244; purified B. subtilis ClpP, FRET peptide cleavage, 20 min; Potency, µM (series often up to 57.5 µM), for inactives: top-dose activity change, negative = active; 340,000 tested, 1.9% active; AID 651965, 2013; active means well fitted falling curve with a large enough effect; inconclusive means small, poorly fitted or top-dose-only effect; inactive means no such curve, though single readings can be large or run the other way; further: potency means the concentration at half of the fitted maximal effect; the source files actives as falling curves though it sought activators and does not explain the sign; nearly all actives have a fitted effect of over 65% in size
#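 ClpP 10 microg/mL final, pH 8 Tris/KCl buffer with BSA, glycerol, Tween-20; compound pinned in; FRET-FV substrate; RT 20 min; Ex320/Em430; ΔFRET vs ADEP 5.8 microM, DMSO, no enzyme.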
# IL1B secr inh: inflammasome signaling inhibition, IL-1 beta readout | AID 743279 | activity change, % at 57.5 µM | THP-1 LPS/ATP IL-1B secretion, AlphaLISA, 16 h; stronger effect = lower value | 360,000 tested, 4.7% active; in the data active means activity change below about -50%; inconclusive means mostly about -30% to -49%; further: on the % scale 0 is the no-effect control and ±100 the full control effect
#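 Secreted IL-1B measured by AlphaLISA bead assay after 16 h compound exposure of THP-1 cells; compounds (final up to 57.5 uM) added 1 h before LPS (250 ng/mL) and ATP (1.25 mM) stimulation; lower signal means less secretion.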
# * marks the source's active call; other numbers are inactive results; ? = inconclusive; . = no result shown; ! = a repeat was not active. This is a sample that favours compounds with a hit; in the whole collection about 21% have one here. Unless noted, the call rests on the fitted dose curve; in most records, active means well fitted inhibition curve with a large enough effect; inconclusive means small, poorly fitted or top-dose-only effect; inactive means flat fitted curve, though single readings scatter.
SMILES,DRD3 antagonist,D3 ag,DT40 TDP1 CPT,TDP1 cell noCPT,ClpP mod,IL1B secr inh
Cc1cc(OCC(=O)NCC(O)c2ccccc2)c2c3c(c(=O)oc2c1)CCCC3 (stereo unspecified),17,-3,?,18µM*,4%,-19
COc1ccccc1OCC(=O)N1CCN(Cc2ccc3c(c2)OCO3)CC1,-2,-2,-5%,-5%,-2%,-11
COc1ccccc1CC(=O)N1CCN(CCc2ccccc2)CC1,-15,-11,22%,?,.,5
O=C(CN1CCOCC1)c1cccc2ccccc12,-55*,-7,-24%,?,-6%,-2
C[C@H](CO)N1C[C@H](C)[C@H](CN(C)C(=O)Oc2cccc3ccccc23)OCc2cnnn2CCCC1=O,-4,-11,-5%,-19%,1%,23
CCOC(=O)C1=C(NC(=S)NC(=O)c2ccccc2)c2ccccc2CC12CCCC2,11,2,16µM*,18µM*,.,?
COc1ccc(-n2cnc3cc(C(=O)N4CCC5(CC4)OCCO5)ccc32)cc1,-8,-3,8.2µM*,2.6µM*,2%,55
COC(=O)[C@@H](Cc1ccccc1)N(Cc1ccccc1)S(=O)(=O)N(Cc1ccccc1)[C@H](Cc1ccccc1)C(=O)OC,-8,15,23µM*,10µM*!,1%,6
C=CCc1ccc(OC)cc1,-15,-8,3.7µM*!,?,-1%,23
CC(C)(C)c1cc([N+](=O)[O-])cc(C(C)(C)C)c1O,-16,-4,10µM*,5.2µM*,3%,-16
CCOC(=O)CNC(=O)CNC(=O)C(Cc1ccc(N(CCCl)CCCl)cc1)NC(C)=O (stereo unspecified),-8,2,1.3µM*,1.6µM*,1%,?
CCCN(CCC)C1CCc2ccc(O)cc2C1 (stereo unspecified),.,122*,4%,17%,0%,10
O=C(Nc1ccc(N2CCOCC2)cc1)C1CCN(S(=O)(=O)c2cccc(C(F)(F)F)c2)CC1,0,1,?,?,-4%,26
CCCCn1c(O)c(C(CC)=NCc2cc(OC)cc(OC)c2)c(=O)[nH]c1=O,10,13,?,23µM*,1%,-10
CCc1ccccc1NC(=O)C1CCCN(c2ncnc3onc(C)c23)C1 (stereo unspecified),.,8,18µM*,9.2µM*,-3%,.
c1cc(CCN2CCCC2)ccn1,-9,1,-7%,25%,-8%,0
CC(Oc1ccc(Br)cc1)C(=O)N(Cc1nc(-c2ccccc2)no1)C(C)C (stereo unspecified),.,-11,?,?,-2%,.
CCOc1ccccc1N(CC(=O)NCCc1ccc(OC)cc1)S(=O)(=O)c1ccc(C)cc1,-13,1,10µM*,8.2µM*,-3%,-19
CCOC(=O)c1ccc(NC(=O)Nc2cc3c(cc2N2CCCCC2)n(CC)c(=O)n3CC)cc1,.,5,12µM*,10µM*,-15%,.
O=C(c1cc2c(s1)-c1ccccc1OC2)N1CCC2(CC1)OCCO2,-1,-4,?,?,28µM*,-7
Cc1cc(N=Nc2ccccc2C)ccc1N,12,-7,-5%,-23%,.,?
COc1ccccc1N1CCN(Cc2ccccc2Cl)CC1,-88*,-21,?,-23%,1%,5
COC(=O)C1=C(c2ccc(S(C)(=O)=O)cc2)C[C@@H]2CC[C@H]1N2C(=O)N1CCCC1,-12,-13,-16%,4%,2%,-17
COc1ccccc1CN1CCNCC1,-6,-5,-10%,3%,-1%,14
CCCCN1C(=O)NC(=O)C2(Cc3cc(C)ccc3N(C)C2)C1=O (stereo unspecified),15,0,?,13µM*,-2%,9
SMILES,DRD3 antagonist,D3 ag,DT40 TDP1 CPT,TDP1 cell noCPT,ClpP mod,IL1B secr inh
Cc1ccc(CCNC(=O)C2CCCN(Cc3nc(-c4cccc(Cl)c4)oc3C)C2)cc1 (stereo unspecified),.,-17,12µM*,15µM*,-3%,.
O=c1[nH]c(SCc2ccccc2Cl)nc2c1CCCC2,55,31*,?,?,1%,15
Cc1ncc(CO)c(CN)c1O,.,-17,?,-24%,.,.
O=C1/C(=C\c2ccccc2)C[C@@]2(O)[C@H]3Cc4ccc(O)c5c4[C@@]2(CCN3CC2CC2)[C@@H]1O5,.,.,2.4µM*,2.7µM*,.,.
OC(CN1CC=C(c2ccccc2)CC1)c1ccccc1 (stereo unspecified),-21,21,-9%,?,.,-6
O=C1/C(=C\c2cc3c(cc2Br)OCO3)N2CCC1CC2,-14,2,5%,?,0%,-12
CN1CCCC1c1ccc(=O)[nH]c1 (stereo unspecified),4,3,16%,13%,32µM*,2
Cc1ccc(OCC(=O)Nc2ccc(Cl)cc2C(=O)c2ccccc2)cc1,5,6,-4%,-23%,-4%,0
CCCCn1c(NS(=O)(=O)c2ccc(C)cc2)c(C(=O)OCC)c2nc3ccccc3nc21,-11,-10,?,?,161%,-7
COc1ccccc1CNCc1cc(OC)c(OC)cc1OC,-3,-10,?,?,-2%,-8
C[C@@H]1OC(OC2C(OC3CC[C@@]4(C)C5CC=C6C7CC(C)(C)CC[C@@]7(C(=O)O)CCC6(C)C5(C)CCC4[C@]3(C)CO)OCC(O)C2O)C(O)C(O)C1O (stereo partly specified),.,.,?,16µM*,.,.
Cc1ncc(CN2CCCC(C(=O)c3ccc(C(C)(C)C)cc3)C2)s1 (stereo unspecified),?,-13,21µM*,12µM*,0%,-29
COc1ccc(C(=O)CC(c2ccc3c(c2)OCO3)c2c(O)c3ccccc3oc2=O)cc1OC (stereo unspecified),?,-12,-2%,?,0%,-28
